# Results reported in PubChem BioAssay (NCATS).
# Records with an inconclusive call do not appear. A call without a number means that no potency is given here. Calls of active or inactive are those of the source. Calls follow the shape of the dose curve; as a rule, active = well fitted curve in the direction sought with a large enough effect; inconclusive = small, poorly fitted or top-dose-only effect, or another doubt; inactive = no such curve, though single readings can be large; an effect the other way counts as inactive or inconclusive.
# Legend:
# WaGa = assay: qHTS assay to identify novel small-molecules to repurpose for Merkel cell carcinoma treatment (AID 1296009); details: MCC and control cell lines, CellTiter-Glo viability, 72 h; series mostly up to 46 µM; also: nearly all actives have a fitted effect of over 60% in size; also: potency is read from the fitted curve at half-maximal effect
# Summary of the method: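 Cells exposed to NPC (8-point) and MIPE (11-point) compound dilutions for 72 hr at 37 degree celsius; viability read by CellTiter-Glo luminescence, normalized to no-cell and DMSO in-plate controls.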
# C33A = assay: Primary qHTS to identify gynecologic anti-cancer compounds using libraries of approved drugs and bioactive compounds (AID 1345084); details: Gynecologic cancer cell panel viability, ATPlite luminescence, 48 h; series mostly up to 57.5 µM; also: nearly all actives have a fitted effect of over 55% in size
# Summary of the method: (§1)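 In this quantitative HTS, cell killing is estimated from loss of ATP-dependent luciferase light. Cells see five compound concentrations over a 48 h exposure.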
# CAOV3 = assay: as above; details: Gynecologic cancer cell panel viability, ATPlite luminescence, 48 h; series mostly up to 57.5 µM
# Summary of the method: as §1
# CASKI = assay: as above; details: Gynecologic cancer cell panel viability, ATPlite luminescence, 48 h; series mostly up to 57.5 µM
# Summary of the method: as §1
# Es-2 = assay: as above; details: Gynecologic cancer cell panel viability, ATPlite luminescence, 48 h; series mostly up to 57.5 µM
# Summary of the method: as §1
# HeLa = assay: as above; details: Gynecologic cancer cell panel viability, ATPlite luminescence, 48 h; series mostly up to 57.5 µM
# Summary of the method: as §1
# Hek293T = assay: as above; details: Gynecologic cancer cell panel viability, ATPlite luminescence, 48 h, control line for the selectivity index; series mostly up to 57.5 µM
# Summary of the method: as §1
# JEG-3 = assay: as above; details: Gynecologic cancer cell panel viability, ATPlite luminescence, 48 h; series mostly up to 57.5 µM
# Summary of the method: as §1
# OV90 = assay: as above; details: Gynecologic cancer cell panel viability, ATPlite luminescence, 48 h; series mostly up to 57.5 µM
# Summary of the method: as §1
# PA-1 = assay: as above; details: Gynecologic cancer cell panel viability, ATPlite luminescence, 48 h; series mostly up to 57.5 µM
# Summary of the method: as §1
compound,measurement,setting,value
C[C@]12CC[C@@H]3[C@@H](CCC4=CC(=O)CC[C@@H]43)[C@@H]1CC[C@@H]2OC(=O)CCc1ccccc1,Potency,WaGa,inactive
C1=C2CCCN[C@H]2[C@@H]2C[C@H]1[C@@H]1CCCCN1C2,Potency,WaGa,inactive
O=c1cccc2n1CC1CNC[C@H]2C1,Potency,WaGa,2.35 µM (active)
C1CCC(NC2CCCCC2)CC1,Potency,WaGa,inactive
same,Potency,C33A,inactive
same,Potency,CAOV3,inactive
same,Potency,CASKI,inactive
same,Potency,Es-2,inactive
same,Potency,HeLa,inactive
same,Potency,Hek293T,inactive
same,Potency,JEG-3,inactive
same,Potency,OV90,inactive
same,Potency,PA-1,inactive
CC(=Cc1csc(C)n1)[C@@H]1C[C@H]2O[C@@H]2CCC[C@H](C)[C@@H](O)[C@@H](C)C(=O)C(C)(C)[C@@H](O)CC(=O)O1,Potency,WaGa,inactive
Nc1ccc(Sc2ccc(N)cc2)cc1,Potency,WaGa,inactive
same,Potency,C33A,inactive
same,Potency,CAOV3,inactive
same,Potency,CASKI,inactive
same,Potency,Es-2,inactive
same,Potency,HeLa,inactive
same,Potency,Hek293T,inactive
same,Potency,JEG-3,inactive
COc1ccc2c(c[n+](C)c3c4cc5c(cc4ccc23)OCO5)c1OC,Potency,WaGa,3.32 µM (active)
O=C(N[C@H]1CN2CCC1CC2)c1ccc(Cl)cc1,Potency,WaGa,inactive
same,Potency,C33A,inactive
same,Potency,CAOV3,inactive
same,Potency,CASKI,inactive
same,Potency,Es-2,inactive
same,Potency,HeLa,inactive
same,Potency,Hek293T,inactive
same,Potency,JEG-3,inactive
same,Potency,OV90,inactive
same,Potency,PA-1,inactive
O=[N+]([O-])/N=C1\NCCN1Cc1ccc(Cl)nc1,Potency,WaGa,inactive
same,Potency,C33A,inactive
same,Potency,CAOV3,inactive
same,Potency,CASKI,inactive
same,Potency,Es-2,inactive
same,Potency,HeLa,inactive
same,Potency,Hek293T,inactive
same,Potency,JEG-3,inactive
same,Potency,OV90,inactive
same,Potency,PA-1,inactive
CN[C@@H]1Cc2cccc3[nH]c(=O)n(c23)C1,Potency,WaGa,inactive
CCc1c(C(=O)C(N)=O)c2c(OCC(=O)O)cccc2n1Cc1ccccc1,Potency,WaGa,inactive
same,Potency,C33A,inactive
same,Potency,CAOV3,inactive
same,Potency,CASKI,inactive
same,Potency,Es-2,inactive
same,Potency,HeLa,inactive
same,Potency,Hek293T,inactive
same,Potency,JEG-3,inactive
same,Potency,OV90,inactive
same,Potency,PA-1,inactive
